Assay outcomes as filed in PubChem.
Rows were chosen to be rich in hits. Some 6.6% of all compounds tested hit in one or more screens of this group.
TGFb inhibitor: TGF-b pathway inhibition; HepG2 CAGA-GFP TGF-b/SMAD3 reporter, GFP fluorescence, 18 h; TGF-beta stimulated, 500 pg/mL final; Potency, µM (top dose mostly 46.1 µM), hits mostly inhibitors; 410,000 compounds, 1.2% hits; further: nearly all actives have a fitted effect of over 65% in size
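Using HEPG2 CAGA-GFP reporter cells at 1000 cells/well, we pinned test compounds, stimulated with recombinant TGF-beta (500 pg/mL final) and measured total well GFP after 18 h.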
HepG2 tox: HepG2 cytotoxicity, counter-screen for TGF-b inhibitors. HepG2 CAGA-GFP viability, ATP luminescence, 18 h. Potency, µM (highest dose often 46.1 µM), hits mostly cytotoxic. 410,000 compounds, 0.76% hits. AID 588856
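HepG2 CAGA-GFP cells (1000/well, DMEM with 1% FBS) received compound, then TGF-beta at 500 pg/mL final, and were incubated 18 hours at 37 degrees C. Viability was read by CellTiter-Glo luminescence. Media-only wells were set as complete cell-killing and DMSO as no toxicity.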
HT1080 IDH1KD tx: toxicity to HT-1080 IDH1 knockdown cells (counter line). 360,000 compounds, 2% hits. AID 686971. Potency, µM (highest dose often 46.1 µM), hits mostly cytotoxic. HT-1080 IDH1 knockdown viability, ATP luminescence, 48 h
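Assay cells: HT-1080 with IDH1 knockdown, 750 per well, RPMI/5% FBS. Exposure: 48 h at 37 °C following 2 h pre-incubation. Read: CellTiter-Glo luminescence; fitted concentration-response, curve class assigned.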
KB-3-1 tox: KB-3-1 parental cell cytotoxicity | KB-3-1 viability, CellTiter-Glo ATP luminescence, 72 h | 400,000 compounds, 1.4% hits | Potency, µM (doses to about 46.1 µM), actives largely listed as cytotoxic; further: nearly all actives have a fitted effect of over 60% in size
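Cells are dispensed, compounds pinned in, plates held at 37 °C for 72 h, then CellTiter-Glo is added and luminescence read after 10 minutes. Cell line: parental KB-3-1 in phenol-red-free DMEM, 10% FBS.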
HT1080NT lethal: kills 2HG-producing HT-1080-NT fibrosarcoma cells. HT-1080-NT fibrosarcoma viability, CellTiter-Glo ATP luminescence, 48 h. Potency, µM (highest dose often 46.1 µM), hits mostly cytotoxic. 360,000 compounds, 1.6% hits. AID 686970;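 further: NT is the 2HG producing partner of a matched IDH1 knockdown line; nearly all actives have a fitted effect of over 55% in size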
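Viability by CellTiter-Glo luminescence after 48 h compound exposure at 37C of HT-1080-NT cells (750/well, RPMI, 5% FBS). % activity scaled between DMSO wells and medium-only wells, then curve-fitted and categorized by curve class.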
KB-V1 MDR tox: KB-V1 MDR subline cytotoxicity | 400,000 compounds, 3.4% hits | Potency, µM (highest dose often 46.1 µM), actives largely listed as cytotoxic | KB-V1 MDR cells viability, CellTiter-Glo, 72 h; further: nearly all actives have a fitted effect of over 60% in size
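KB-V1, DMEM (no phenol red) + 10% FBS; cpd pin-transferred, titration series; 72 h, 37 degrees C; CellTiter-Glo, luminescence. Data normalized, curve-fit.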
A number is an active result; . = inactive; ? = inconclusive; / = no result shown; [ ] = dose if it differs, or a comment. The call rests on the fitted dose curve; in most records, active means well fitted curve in the direction sought with a large enough effect; inconclusive means small, poorly fitted or top-dose-only effect, or another doubt; inactive means no such curve, though single readings can be large; an effect the other way counts as inactive or inconclusive.

SMILES | TGFb inhibitor | HepG2 tox | HT1080 IDH1KD tx | KB-3-1 tox | HT1080NT lethal | KB-V1 MDR tox
CCC(C)NC(=O)COC(=O)c1csc2c1CCCC2 (stereo not drawn) | . | . | . | 23µM | . | .
CCC(CO)Oc1cc(NCc2ccc(Cl)cc2Cl)c2ncn(C(C)C)c2c1 (stereo not drawn) | 20µM | . | ? | . | ? | .
Cc1cccc(-n2c3nc(=O)[nH]c(=O)c-3cc3cc([N+](=O)[O-])ccc32)c1 | ? | . | ? | ? | ? | 16µM
Cc1cc2oc(=O)cc(Cn3ncc(Cl)c(Cl)c3=O)c2cc1Cl | ? | . | 3.3µM | 13µM | ? | ?
COc1ccc2c(c1)c1ncn(CCN3CCCC3)c(=O)c1n2C | . | . | . | . | . | 8.2µM
COc1ccc(-c2c(S(=O)(=O)c3ccccc3)cnn2-c2ccccc2)cc1 | . | . | . | ? | . | 23.1µM
O=C(N/N=C/c1c(O)n(-c2ccccc2Cl)c(=O)c2ccccc12)c1cccnc1 | . | . | 9.2µM | . | 6.5µM | ?
COCc1nc(-c2ccc(-c3ccccc3)nc2OC)no1 | . | . | . | . | . | ?
CCOc1cc(/C=C2\COc3ccccc3C2=O)ccc1OCC(=O)N(C)C | ? | . | 23µM | . | 26µM | ?
COc1ccc(C=NNC(=S)NC23CC4CC(CC(C4)C2)C3)cc1OC | . | . | . | ? | . | 2.91µM
O=S(=O)(Nc1ncccn1)c1ccc(Cl)cc1 | . | . | . | . | . | .
Cc1cc(C2(c3ccc(O)c(C)c3)C(=O)Nc3ccccc32)ccc1O | . | . | .[9.24 µM] | ? | 18µM | .
COc1ccc(CN2CCN(C(=O)CC(C)C)CC2)cc1Br | . | . | . | ? | . | .
Cc1ccc(S(=O)(=O)N(Cc2ccccc2)c2ccccc2C(=O)NCc2cccnc2)cc1 | . | . | . | ? | . | 23.1µM
CSc1ccccc1NC(=O)CN(C)C(=O)Cc1c[nH]c2ccccc12 | ? | . | . | . | . | .
CCOC(=O)c1cnc2c(ccc3ccccc32)c1Nc1ccc(OC)c(OC)c1 | . | . | / | 7.3µM | / | ?
Cc1cc(C)c(S(C)(=O)=O)c(Oc2ccc(C(C)(C)C)cc2)n1 | . | . | . | . | . | 16µM
O=C1C(C2=NC(c3ccccn3)C3C(=O)N(c4ccc(OC(F)(F)F)cc4)C(=O)C23)=C(O)c2ccccc21 (stereo not drawn) | . | . | . | 4.61µM | . | .
CSc1ccc(-c2nc(CSCC(=O)N3CCOCC3)c(C)o2)cc1 | . | . | . | ? | . | 5.17µM
O=C1CCCC2=C1C1(CCCOC1)N=C(Nc1nc3ccccc3o1)N2 (stereo not drawn) | / | / | / | . | / | ?
CC1(C(=O)NCc2ccncc2)Cc2c(-c3cccc(C(F)(F)F)c3)ccnc2O1 (stereo not drawn) | . | . | . | . | . | .
CCCNC(=O)c1ccc(Cn2c(=O)c3cccn3c3cccnc32)cc1 | . | . | / | / | / | /
CCOC(=O)c1ccc(NC(=O)Nc2ccc(S(N)(=O)=O)cc2)cc1 | . | . | . | . | . | .
COc1cccc(Nc2nc(N)nc(-c3oc4ccccc4c3C)n2)c1 | ? | . | 7.9µM | ? | 10µM | 4.6µM
O=C(COc1ccc(Cl)cc1)NCC(c1ccco1)S(=O)(=O)c1ccc(Cl)cc1 (stereo not drawn) | ? | . | / | . | / | .
SMILES | TGFb inhibitor | HepG2 tox | HT1080 IDH1KD tx | KB-3-1 tox | HT1080NT lethal | KB-V1 MDR tox
COc1ccc(-n2c(/C=C/c3cccc(C(F)(F)F)c3)nc3ccccc3c2=O)cc1Cl | . | . | / | ? | / | ?
COc1cccc(-c2nc(SC(C(C)=O)C(=O)N(C)C)c3c(=O)n(C)c(=O)n(C)c3n2)c1 (stereo not drawn) | . | . | / | . | / | .
CCOc1ccc(NC(=O)CN(C)C(=O)c2cccc3ccccc23)cc1OCC | . | . | . | ? | . | ?
Cc1ccccc1Oc1cc(NC(=O)CCCn2nc(C)c([N+](=O)[O-])c2C)cc([N+](=O)[O-])c1 | ? | . | . | . | . | 3.26µM
Oc1ccc(C[C@@H](CN2CCCC2CN2C(=S)NC[C@@H]2Cc2ccccc2)N2C[C@H](Cc3ccccc3)N(CC3CCCCC3)C2=S)cc1 (stereo partly drawn) | / | / | . | . | . | ?
COc1ccc(S(=O)(=O)Nc2cccc(-c3ccc4nncn4n3)c2)cc1 | . | . | 10µM | 5.8µM | 16µM | ?
COc1ccc(-n2ncc3c(NC(C)(C)CO)ncnc32)cc1 | . | . | / | . | / | .
Cn1c(N2CCN(S(=O)(=O)c3ccc(Cl)cc3)CC2)nc2ccccc21 | . | . | . | . | . | 16µM
Cc1noc(C)c1S(=O)(=O)N(C)C[C@H]1Oc2ccc(NC(=O)NC3CCCCC3)cc2C(=O)N([C@H](C)CO)C[C@@H]1C | . | . | . | . | . | .
COc1ccc(-c2nnc(NC(=O)c3ccc(S(=O)(=O)N4CCCc5ccccc54)cc3)o2)cc1 | ? | . | 11.2µM | ? | 11.2µM | ?
Cc1cccc(C)c1N1CCN(C(=O)Nc2ccc3c(c2)OCCO3)CC1 | . | . | . | . | . | 4.6µM
COc1ccc(S(=O)(=O)NCc2ccc(C(=O)N3CCN(Cc4ccccc4)CC3)cc2)cc1 | ? | . | . | . | . | .
Nc1nc2c(Br)ccc(Br)c2cc1C(=O)NCc1cccc2ccccc12 | / | / | 16.4µM | . | . | .
CC(C)c1ccccc1OCC(O)CN1CCN(S(=O)(=O)c2ccc([N+](=O)[O-])cc2)CC1 (stereo not drawn) | . | . | ? | 6.51µM | . | ?
Cc1ccccc1C(=O)Nc1ccccc1C(=O)NCc1ccccc1 | . | . | . | . | . | 20.6µM
COc1cccc(C(C)(O)c2nc(/C=C/c3ccccc3)cs2)c1 (stereo not drawn) | 14µM | . | . | . | . | .
CC(C)C[C@@H](CN1CCCC1CN1C(=S)NC[C@@H]1Cc1ccccc1)N1C[C@H](Cc2ccc(O)cc2)N(CC2CCCCC2)C1=S (stereo partly drawn) | / | / | ? | . | ? | ?
CO/N=C/c1ccc(N2CCN(C(=O)c3cccc(C(F)(F)F)c3)CC2)c([N+](=O)[O-])c1 | ? | . | ? | ? | . | 10.3µM
Cc1ccc2[nH]c3c(N4CCN(Cc5ccccc5)CC4)ncnc3c2c1 | ? | 7.94µM | 20.6µM | ? | ? | 11.6µM
CC1(C)Cc2ccccc2C(c2cc3ccccc3oc2=O)=N1 | . | . | ? | ? | 21µM | .
O=c1c2ccccc2nc(SCc2ccccc2)n1Cc1ccco1 | . | . | . | . | . | .
